Reference: PubChem BioAssay (NCI)
This is part of a sample that, as a whole, favours compounds with a hit. Of some 79,000 tested, about 15% had one in any assay. Active and inactive are the calls of the source. Rule as the data show it: active = growth inhibition above about 70%; inactive = the rest.

Key:
[1] = NCI Yeast Anticancer Drug Screen. Data for the rad50 strain (AID 155);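 also: 0% = growth of vehicle-only cultures of the same strain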; settings: S. cerevisiae rad50 strain growth inhibition; at 50.0 µM; hits give high values
Outline: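 Growth of the mutant yeast was measured after compound exposure and referenced to vehicle-treated cultures.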

[2] = NCI Yeast Anticancer Drug Screen. Data for the mec2-1 strain (AID 157); settings: S. cerevisiae mec2-1 strain, at 50.0 µM, hits give high values
Outline: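 Mutant yeast (mec2-1) grown with compound; growth inhibition relative to vehicle control reported.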

[3] = NCI Yeast Anticancer Drug Screen. Data for the sgs1 mgt1 strain (AID 161);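 also: 0% = growth of cultures given vehicle only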; settings: S. cerevisiae sgs1 mgt1 strain, at 50.0 µM, hits give high values
Outline: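 Yeast cells carrying a defined DNA-repair defect were exposed to test compounds. Growth inhibition was measured relative to vehicle-treated controls.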

[4] = NCI Yeast Anticancer Drug Screen. Data for the cln2 rad14 strain (AID 165);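 also: 0% = growth equal to vehicle treated cultures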; settings: S. cerevisiae cln2 rad14 strain, at 50.0 µM, hits give high values
Outline: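 Readout is yeast growth inhibition versus vehicle-treated controls, using a strain with cln2 and rad14 alterations exposed to compound.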

[5] = NCI Yeast Anticancer Drug Screen. Data for the bub3 strain (AID 167); settings: S. cerevisiae bub3 mutant strain, at 50.0 µM, hits give high values
Outline: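 Whole-cell yeast assay. The mutant strain was incubated with compounds, and growth inhibition was determined by comparison with vehicle-treated cells.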

[6] = NCI Yeast Anticancer Drug Screen. Data for the mlh1 rad18 strain (AID 175); settings: S. cerevisiae mlh1 rad18 strain growth inhibition; at 50.0 µM; hits give high values
Outline: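 Genetically defined yeast (DNA repair-deficient) exposed to compounds; growth inhibition determined relative to vehicle.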

Measured: growth inhibition

COc1cc(OC)c(NC(=O)C(Cl)(Cl)Cl)cc1Cl
inactive: [1] 4% | [2] 42% | [3] 5.9% | [4] -17.4% | [5] 30.9% | [6] 27.4%

CC(=O)N1c2ccccc2C23CCN4CC5=CCOC(O)C(C5CC42)C13 (stereo unspecified)
inactive: [1] -20.1% | [2] -21.4% | [3] -18.6% | [4] -6.55% | [5] -13.9% | [6] -62.4%

O=C(CSc1nnc(Cc2ccccc2)o1)Nc1cccc([N+](=O)[O-])c1
inactive: [1] 20.6% | [2] 5.1% | [3] 12.1% | [4] -10.3% | [5] -8.4% | [6] -17%

O=C(O)C1CCCCC1C(=O)Nc1cccc2ccccc12 (stereo unspecified)
inactive: [1] 6.65% | [2] -2.8% | [3] -4.3% | [4] -7.95% | [5] 24.4% | [6] -39.5%

CN(C)c1ccc(/C=N/NC(=O)NN)cc1
inactive: [1] 6.2% | [2] -12.3% | [3] -23.3% | [4] -2.85% | [5] -2.15% | [6] -15.9%

CC/C(C=O)=C\NC(=O)Nc1ccccc1
inactive: [1] 9.35% | [2] -21.6% | [3] 0.8% | [4] -22.9% | [5] -26.6% | [6] 1.1%

S=C(Nc1ccccc1)N1N=C2c3ccccc3CC[C@H]2[C@@H]1c1ccccc1
inactive: [1] -24.3% | [2] -37.9% | [3] -37.5% | [4] -1% | [5] -28.2% | [6] -58.5%

O=C(CCl)Oc1cccc2cccnc12
inactive: [1] -8.75% | [2] 9% | [3] -1.35% | [4] -12.2% | [5] -2.45% | [6] -2.75%

C=C(Br)CN1CCC2(c3ccccc3)C(=O)C([Se]c3ccccc3)CCC12 (stereo unspecified)
inactive: [1] -5.45% | [2] 8.15% | [3] 8.9% | [4] -7.25% | [5] -1.35% | [6] -0.95%

Cc1cc([N+](=O)[O-])ccc1NC(=O)C(=O)C(C(=O)c1ccccc1-c1ccccc1)C1OC(=O)c2ccccc21 (stereo unspecified)
inactive: [1] 12% | [2] 12.4% | [3] -5.4% | [4] -52% | [5] 6.8% | [6] 41.5%

CN(C)C(=O)/N=C1\SC(=Nc2ccccc2)C(=Nc2ccccc2)N1c1ccc([N+](=O)[O-])cc1
inactive: [1] -1.65% | [2] 5.5% | [3] -1.7% | [4] 27.2% | [5] 16.4% | [6] -12.3%

O=C(NCCCN1CCCCCC1)C(c1ccccc1)C1CCCCC1 (stereo unspecified)
inactive: [1] 25.3% | [2] -16.4% | [3] 49.4% | [4] 13.9% | [5] 14.6% | [6] 36.1%

O=C1C=CC(=O)N1CCCCN1C(=O)C=CC1=O
inactive: [1] 18.8% | [2] 3.75% | [3] -17.9% | [4] -20.1% | [5] -14.4% | [6] -11.9%

NC(=O)C1=CC2C3C=CC2(O)C(=O)OC3O1 (stereo unspecified)
inactive: [1] -15.3% | [2] -28.6% | [3] -12.6% | [4] 3.2% | [5] -22.9% | [6] -11.1%

CC1=NN(c2ccccc2C)C(=O)C1
inactive: [1] 2.05% | [2] -27.8% | [3] -5.1% | [4] -2.6% | [5] -27.9% | [6] 8.1%

COc1ccc(C(C)c2cc3c(cc2OC)OCO3)cc1OC (stereo unspecified)
inactive: [1] -4.95% | [2] -6.7% | [3] 11.1% | [4] 5.2% | [5] 16.9% | [6] 25.3%

O=C(/C=C\c1ccco1)NC(=O)NC(=O)N1CCCCC1
inactive: [1] -0.7% | [2] -22.3% | [3] -2.05% | [4] -16.4% | [5] -9.15% | [6] 4.7%

O=C(O)CNCc1ccc2c(c1)OCCO2
inactive: [1] 6.7% | [2] 15.7% | [3] -10.4% | [4] -3.35% | [5] -3.5% | [6] -15.8%

O=C(NC(=O)c1ccccc1O)c1ccccc1
inactive: [1] -4.6% | [2] 5.45% | [3] -15.4% | [4] -0.35% | [5] -19.5% | [6] -11.2%

CC(C)(C)[N+](=O)[O-]
inactive: [1] -17.2% | [2] -27.1% | [3] -10.7% | [4] 4.95% | [5] 1.4% | [6] 17.1%

COc1cc(C(=O)O)cc(OC(C)=O)c1OC
inactive: [1] 16.6% | [2] 3.9% | [3] 8.3% | [4] 8.65% | [5] 3.4% | [6] 20.7%

CC(C)CCCC(C)C1CCC2C3CCC4CC(=O)CCCC4(C)C3CCC12C (stereo unspecified)
inactive: [1] 19.8% | [2] 3.35% | [3] 20.7% | [4] 12.2% | [5] 2.1% | [6] 32.5%

COc1cc(NN=C(C#N)C#N)c(OC)cc1Cl
inactive: [1] 37.6% | [2] 11.2% | [3] 48% | [4] 23.1% | [5] 40.7% | [6] 34.7%

COc1ccc(/C=C2/SC(=S)NC2=O)cc1S(=O)(=O)O
inactive: [1] 2.25% | [2] -6.15% | [3] 8.65% | [4] -10.8% | [5] 9.95% | [6] -1.15%

O=C1NC(=S)S/C1=C\c1ccncc1
inactive: [1] 12.4% | [2] -7.4% | [3] -10.4% | [4] 0.9% | [5] 0.05% | [6] -19.1%

c1ccc(Cn2c(-c3ccccc3)c[n+]3ccccc23)cc1
inactive: [1] -11.4% | [2] -10.1% | [3] 5.35% | [4] -49.4% | [5] 10.3% | [6] -6.4%

CC(C)CCc1ccc(O)cc1
inactive: [1] 5% | [2] -10.9% | [3] -27.2% | [4] -31.9% | [5] 0.65% | [6] -5.15%

COc1ccc2[nH]c(Br)c(CCNC(C)=O)c2c1
inactive: [1] -25.6% | [2] -7.4% | [3] -16.9% | [4] 1.9% | [5] -4.55% | [6] -31.9%

C=CCNC(=O)c1ccccc1OCC(=O)O
inactive: [1] -12.7% | [2] -37.3% | [3] -8.75% | [4] -8.1% | [5] -29.1% | [6] 1.4%

O=C(CCCC(=O)NNC(=O)Nc1cccc(Cl)c1)NNC(=O)Nc1cccc(Cl)c1
inactive: [1] -13.2% | [2] -2.2% | [3] -10.9% | [4] -12.9% | [5] -1.7% | [6] -10.6%

COc1cccc(/C=C/S(=O)(=O)Cc2ccccc2)c1OC
inactive: [1] 9.7% | [2] 4.85% | [3] 4.85% | [4] 23.4% | [5] 7.4% | [6] 26.1%

COC1(C)O[C@@]2(C)c3ccccc3C(=O)[C@@]2(c2ccccc2)O1 (stereo partly specified)
inactive: [1] -3.35% | [2] -0.05% | [3] 13.1% | [4] -11.5% | [5] 5.4% | [6] 18.5%

COc1ccc(N2C(=O)CC(c3c[nH]c4ccccc34)C2=O)cc1 (stereo unspecified)
inactive: [1] -29.2% | [2] -37.1% | [3] 1.05% | [4] 6.9% | [5] 13.8% | [6] -22.2%

C[C@@H]1CC[C@]2(C(=O)O)CC[C@]3(C)C(=CC[C@@H]4[C@@]5(C)CC[C@H](O)C(C)(C)[C@@H]5CC[C@]43C)[C@@H]2[C@]1(C)O
inactive: [1] 27.1% | [2] 38.5% | [3] 2.75% | [4] 13.5% | [5] 26.4% | [6] -65%

O=C(NC12OC3CC(CC(C3)O1)O2)NC12OC3CC(CC(C3)O1)O2
inactive: [1] 3.6% | [2] 0.35% | [3] 14.2% | [4] -3.85% | [5] -30.3% | [6] 2.2%

O=[N+]([O-])c1ccc2[nH]c(=S)n(/C=C(/c3ccccc3)S(=O)Cc3ccccc3)c2c1 (stereo unspecified)
inactive: [1] -2.45% | [2] -22.6% | [3] -18.7% | [4] -3.15% | [5] -12% | [6] -5.15%

CC(/C=C1\N=C(c2ccccc2)OC1=O)=C\c1ccccc1
inactive: [1] -40% | [2] -22.1% | [3] -33.5% | [4] 9.2% | [5] -35.4% | [6] -28.9%

c1ccc(SSc2ccc3ccccc3c2)cc1
inactive: [1] 22.4% | [2] 39.1% | [3] 32.6% | [4] 24.6% | [5] 31.4% | [6] 28.3%

CSSC(SSC)C(SSC)SSC
inactive: [1] -4.7% | [2] 4.2% | [3] 43.4% | [4] 1.4% | [5] 36.8% | [6] 47.8%

Nc1ccc(N(S(=O)(=O)c2ccccc2)S(=O)(=O)c2ccccc2)c(Cl)c1
inactive: [2] 45.8% | [4] 39.5% | [5] 69%
active: [1] 77.3% | [3] 82% | [6] 78.7%

CCCCCCCCCCCCCCCC(=O)O
inactive: [1] -12.9% | [2] -34.1% | [3] -18.9% | [4] -2.9% | [5] -29.8% | [6] -34.9%
